The list is not random: actives were taken first. Their share in the collection is about 4.1%.
hgDAF12 agonist – H. glycines DAF-12 receptor agonists, primary screen, cell-based, luminescence, HEK293, GAL4 fusion, UAS-luciferase; Nuclear hormone receptor DAF-12 (Heterodera glycines), GAL4 fusion; HEK293 GAL4-hgDAF12 UAS-luciferase reporter, agonist luminescence; normalized to butyrate control; activation, % at 6.8 µM; 370,000 compounds, 1.8% hits; AID 687014, 2013;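 active = activation above a cutoff set at the mean of all screened compounds plus 3 SD, cut at about 10% in these data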
DAX1 inh-1 – DAX1 (NR0B1) inhibitors on StAR promoter, primary screen, cell-based, luminescence, SF-1 (NR5A1), full-length DAX-1; inhibition, % at 6.8 µM; 370,000 compounds, 1.1% hits; HEK293T StAR-luciferase reporter, SF-1/DAX-1 repression relief;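 active = inhibition above the mean over all tested compounds plus 3 SD, cut at about 3.6% in these data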;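 note: higher inhibition means more luminescence from relief of DAX-1 repression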
hcDAF12 agonist – H. contortus DAF-12 nuclear receptor activators, primary screen, cell-based, luminescence, HEK293, lit1-tk-luc reporter; HEK293 hcDAF-12 lit1-tk-luc reporter; 0% DMSO, 100% Δ7-dafachronic acid; activation, % at 6.8 µM; 370,000 compounds, 1.4% hits; AID 652067, 2013;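 active = activation above the mean of all tested compounds plus 3 SD, cut at about 5.5% in these data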
DAX1 inh-2 – DAX1 (NR0B1) inhibitors, primary screen, cell-based, HEK293, Gal4-DAX1, luciferase luminescence | HEK293 Gal4-DAX1 luciferase reporter | 340,000 compounds, 0.99% hits | Nuclear receptor subfamily 0 group B member 1 (Homo sapiens), P51843 | inhibition, % at 6.75 µM;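 active = inhibition above the mean over all tested compounds plus 3 SD, cut at about 4.2% in these data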;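 note: inhibition shows as a rise in luminescence from relieved DAX1 repression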
ssDAF-12 act – S. stercoralis DAF-12 nuclear receptor activators, primary screen, cell-based, luminescence, HEK293, GRIP1 co-expression, lit1-tk-luc; HEK293 ssDAF-12/GRIP1 lit1-tk-luc reporter; % of 3 µM dafachronic acid response; activation, % at 6.8 µM; 370,000 compounds, 1% hits; AID 652126, 2013;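 active = activation above the mean over all tested compounds plus 3 SD, cut at about 0.9% in these data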
hgDAF12 conf – H. glycines DAF-12 receptor agonists, confirmation, cell-based, luminescence, HEK293, GAL4-LBD fusion. HEK293 GAL4-hgDAF12 luciferase reporter, agonist mode; percent of butyrate response. activation, % at 6.8 µM. 3,300 compounds, 80% hits. shares compounds with hgDAF12 agonist;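 active = mean activation over triplicate wells above the hit cutoff derived from the earlier primary screen, cut at about 11% in these data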
LXRb DAF12 ctr – LXR agonists, Gal4 luciferase reporter, confirmation, counter-screen for hgDAF-12 agonist project, cell-based, luminescence, HEK293, H. glycines campaign; activation, % at 6.8 µM; 3,300 tested, under 10 active; 24 h; shares compounds with hgDAF12 agonist;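 active = mean activation of the triplicate above a set limit carried over from the primary screen, none filed active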
Target sequence (P55055 whole entry, looked up, the tested form may be a part): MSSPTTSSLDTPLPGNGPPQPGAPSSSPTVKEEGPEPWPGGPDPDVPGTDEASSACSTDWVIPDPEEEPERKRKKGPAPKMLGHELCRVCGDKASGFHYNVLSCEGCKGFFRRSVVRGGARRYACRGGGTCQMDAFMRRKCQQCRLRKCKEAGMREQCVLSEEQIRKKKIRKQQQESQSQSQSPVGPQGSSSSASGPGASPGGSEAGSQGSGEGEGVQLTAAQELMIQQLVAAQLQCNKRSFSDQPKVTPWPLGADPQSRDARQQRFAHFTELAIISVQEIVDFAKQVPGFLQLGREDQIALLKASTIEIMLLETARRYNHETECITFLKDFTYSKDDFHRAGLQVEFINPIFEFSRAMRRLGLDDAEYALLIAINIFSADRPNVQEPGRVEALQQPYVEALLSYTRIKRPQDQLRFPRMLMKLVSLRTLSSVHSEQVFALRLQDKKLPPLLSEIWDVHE
Hits are given with their value; i = inactive; nt = no result given.

SMILES | hgDAF12 agonist | DAX1 inh-1 | hcDAF12 agonist | DAX1 inh-2 | ssDAF-12 act | hgDAF12 conf | LXRb DAF12 ctr
Cc1cc(C)n(-c2nnc(NC34CC5CC(CC(C5)C3)C4)nn2)n1 | 13 | i | i | i | i | 15 | i
Nn1c(SCC(=O)Nc2nccs2)nnc1-c1cc(-c2ccc(F)cc2)n[nH]1 | i | i | i | nt | i | nt | nt
Cc1ccc(NC(=O)c2cc(C)no2)cc1 | i | i | i | i | i | nt | nt
OCCCN=c1cc(-c2ccccc2)oc2ccc(Cl)cc12 | 18 | i | i | i | i | 11 | i
CCOC(=O)Cc1csc2nc(-c3ccccc3)cn12 | i | i | i | nt | i | nt | nt
C[C@@H]1[C@@H](O)C[C@@]2(CC(=O)c3ccccc3O2)O[C@H]1c1ccccc1 | i | i | i | nt | i | nt | nt
CC1CCCCC1NC(=O)CC1Oc2ccccc2NC1=O (stereo not drawn) | i | i | i | i | i | nt | nt
O=c1c2c(nc3cc(-c4cccc(F)c4)[nH]n13)CCC2 | 20 | i | i | i | i | 17 | i
O=c1nc(N/N=C/C=C/c2ccccc2)cn[nH]1 | 16 | i | i | i | i | 14 | i
O=C(/C=C/Nc1ccc(Oc2ccccc2)cc1)c1ccco1 | 13 | 3.8 | i | i | i | 23 | i
Cc1ccc(OC2CCN(C(=O)[C@@H](Cc3ccccc3)NC(=O)[C@H]3O[C@@H](n4ccc(=O)[nH]c4=O)[C@H](O)[C@@H]3O)CC2)cc1 | i | i | i | nt | i | nt | nt
CCN(C)C1CN(Cc2cn(Cc3ccc(Cl)cc3)nn2)S(=O)(=O)C1 (stereo not drawn) | i | i | i | nt | i | nt | nt
N/C(=N\OC(=O)c1ccco1)c1ccccn1 | 14 | i | i | i | i | i | i
O=C(N/N=C\c1ccccn1)c1ccccc1O | 14.7 | i | i | i | i | i | i
O=C(O)c1ccc(N=Nc2c(O)[nH]c3cc(Cl)ccc23)cc1 | 17 | 3.7 | i | 6.4 | i | 19 | i
N/C(=N\OC(=O)c1cc(Br)ccc1Cl)c1cccnc1 | i | i | i | i | i | nt | nt
c1ccc(C2=NC(c3ccccc3)CC2)cc1 (stereo not drawn) | i | i | i | i | i | nt | nt
C=CCCC1(CCC)C(=O)/C(=C(\O)c2ccccc2)C(=O)C(CCC)=C1OC (stereo not drawn) | i | i | i | nt | i | nt | nt
Cc1nc(N)sc1C(=O)N/N=C/c1ccccc1[N+](=O)[O-] | 14 | i | i | nt | i | i | i
CCc1ccc(/C=N\NC(=O)c2ccc(Br)o2)s1 | 15.5 | i | i | i | i | 12.6 | i
O=C(C1CCN(c2nc(-c3ccc(Br)cc3)cs2)CC1)N1CCNCC1 | i | nt | i | nt | i | nt | nt
COC(=O)CCc1sc(Nc2ccccc2)nc1-c1ccc(OC)cc1 | 14 | i | i | i | i | 13 | i
COc1cc(Cl)ccc1OCc1cc(C(=O)N2CCN(C)CC2)no1 | i | i | i | i | i | nt | nt
COc1ccc(NC(=S)NC(=NS(=O)(=O)c2ccc(Cl)cc2)c2ccccc2)cc1 | 13 | i | i | i | i | i | i
C/C(=N\O)c1ccc(N2C(=O)C3CC=C(Cl)CC3C2=O)cc1 (stereo not drawn) | 14 | i | i | 5.0 | i | 15 | i
SMILES | hgDAF12 agonist | DAX1 inh-1 | hcDAF12 agonist | DAX1 inh-2 | ssDAF-12 act | hgDAF12 conf | LXRb DAF12 ctr
Cc1ccn2cc(-c3cnoc3C)nc2c1 | i | i | i | i | i | nt | nt
Cc1ccccc1NC(=S)N/N=C/c1ccc(O)cc1O | 20 | i | i | i | i | i | i
CCC(C)c1ccc(S(=O)(=O)N2CCN(C(=O)CN3C(=O)NC(C)(C4CC4)C3=O)CC2)cc1 (stereo not drawn) | i | i | i | i | i | nt | nt
COC(=O)[C@]12C[C@H](CC(=O)NCCCCc3ccccc3)C(=O)N(Cc3ccccc3)C1=C[C@H](C(C)C)O[C@@H]2C1CC1 | i | i | i | nt | i | nt | nt
COc1ccccc1COC(=O)c1cccc(S(=O)(=O)N(C)Cc2ccccc2)c1 | i | i | i | nt | i | nt | nt
CCCn1c(C)cc(C(=O)CN2C(=O)NC3(CCCCCC3)C2=O)c1C | 16 | i | i | i | i | i | i
COc1ccc(C(=O)NCCSC2CCCCC2)cc1 | 16 | i | i | i | i | 11 | i
O=C(Nc1ccc(SC(F)F)cc1)c1ccc(F)cc1 | 14 | i | i | i | i | 14 | i
O=C(NCC1CCCO1)c1cc(-c2ccc(F)cc2)no1 (stereo not drawn) | 18.4 | i | i | i | i | 19.1 | i
CCN=C1NC(c2ccc(C(F)(F)F)cc2)C(C(=O)OC)=C(C)N1Cc1cccc(C(F)(F)F)c1 (stereo not drawn) | i | i | i | nt | i | nt | nt
O=C(Nc1cnc2ccccc2c1)C1COc2ccccc2O1 (stereo not drawn) | 14 | i | i | i | i | i | i
CN(Cc1ccc2c(c1)OCCO2)C(=O)CN1C(=O)NC2(CCCCC2)C1=O | i | i | i | i | i | nt | nt
Cc1ccc(Nc2c(-c3ccco3)nc3ccccn23)cc1 | i | i | i | i | i | nt | nt
C=CCNc1nc(NCc2ccc(N(C)C)cc2)c2sc(-c3ccccc3)cc2n1 | 15 | 4.5 | i | nt | i | i | i
Fc1ccccc1CSc1ccc(-c2ccco2)nn1 | 16 | 4.1 | i | i | i | 15 | i
CCc1c(-c2ccccc2)nc2sc3c(c2c1N)CCCC3 | i | i | i | i | i | nt | nt
CN1C(=O)/C(=C/C=C2\SCCN2C)N(C)C1=S | 14 | i | i | i | i | 15 | i
Cc1ccccc1NC(=O)OC1CCC12CCCCC2 (stereo not drawn) | i | i | i | nt | i | nt | nt
COC(=O)c1cc2c(c3c4cc(F)ccc4n(S(=O)(=O)c4ccc(C)cc4)c13)C(=O)N(C)C2 | i | i | i | nt | i | nt | nt
COc1ccc(Nc2nnc(-c3ccc4c(c3)OCO4)o2)cc1 | 22 | i | 5.8 | nt | 1.5 | 18 | i
COc1ccc(C(=O)/C=C(/C)N(C)C)cc1 | i | i | i | i | i | nt | nt
O=C(CSc1nc2ccccc2[nH]1)c1ccccc1F | 16 | i | 5.8 | i | i | 12 | i

Source: PubChem (The Scripps Research Institute Molecular Screening Center)
